# NPC1 promoter act: qHTS Assay for NPC1 Promoter Activators | 2.4% of 320,000 active | Potency, µM (highest dose often 9.22 µM), without a hit: top-dose activation, actives largely listed as activators | AID 485313, 2010 | Huh7 NPC1 promoter luciferase reporter, 24 h; note: % of control where 0% means no effect; nearly all actives have a fitted effect of over 60% in size
#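 In 1536-well qHTS, Huh7 cells harboring an NPC1 promoter–luciferase construct received compound for 24 h; activation was quantified by luminescence following luciferase reagent addition.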
# Rab9 promoter act: qHTS Assay for Rab9 Promoter Activators | Huh7 Rab9 promoter-luciferase reporter, luminescence, 24 h | Potency, µM (titrated, usually from 9.22 µM), for inactives: at the highest dose activation, negative = inhibition, usual class: activators | 2.8% of 320,000 active | AID 485297, 2010; note: % of control where 0% means no effect; nearly all actives have a fitted effect of over 60% in size
#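 Huh7 cells stably carrying Rab9 promoter–luciferase reporter, plated 1500 cells/well, compound added after 2 h and incubated 24 h at 37 °C; luciferase luminescence then read after 10 min with detection reagent.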
# SMN2 splice enh: qHTS Assay for Enhancers of SMN2 Splice Variant Expression; HEK293 SMN2-luciferase splicing reporter, luminescence, 30-36 h; Potency, µM (top dose mostly 46.1 µM), for inactives: at the highest dose activity change, positive = activation, actives largely listed as activators; 2.8% of 210,000 active; AID 1458, 2008; note: % of control where 0% means no effect; nearly all actives have a fitted effect of over 55% in size
#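 HEK293 cells carry an SMN2 minigene-luciferase reporter in which exon 7 inclusion puts luciferase in frame. Cells were seeded at 2000 cells/well, attached for 10-12 hours, then exposed to compounds for 30-36 hours at 37C before ONE-Glo luminescence.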
# ELG1 genotoxic: qHTS screen for small molecules that induce genotoxicity in human embryonic kidney (HEK293T) cells expressing luciferase-tagged ELG1. HEK293T ELG1-luciferase reporter, luminescence, 16 h. Potency, µM (top dose mostly 46 µM), without a hit: at the top dose activity change, positive = activation, actives largely listed as activators. 1.3% of 330,000 active. AID 504466, 2011; note: % of control where 0% means no effect; nearly all actives have a fitted effect of over 60% in size
#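 Screening used a luciferase reporter fused to human ELG1 in HEK293T cells. Luminescence was read on a CCD plate imager after 16 hr exposure and 30 min ONE-Glo incubation.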
# ELG1 repair inh: qHTS screen for small molecules that inhibit ELG1-dependent DNA repair in human embryonic kidney (HEK293T) cells expressing luciferase-tagged ELG1. HEK293T ELG1-luciferase reporter, luminescence, 16 h; DNA damage induced by 5-fluorouridine. Potency, µM (titrated, usually from 46.1 µM), for the others: at the top dose activity change, negative = inhibition, most hits filed as inhibitors. 2.3% of 330,000 active; note: % is set by controls: 0 for no effect and ±100 for the full control effect; nearly all actives have a fitted effect of over 55% in size
#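 Overnight (16 hr) co-exposure of 2,000 cells/well to 5-fluorouridine and compound at 37 °C preceded detection. Luciferase was quantified via ONE-Glo luminescence; loss of signal denotes inhibition.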
# FLuc counter: qHTS profiling assay for firefly luciferase inhibitor/activator using purifed enzyme and Km concentrations of substrates (counterscreen for miR-21 project); Luciferin 4-monooxygenase (Photinus pyralis), P08659; purified FLuc, Km substrates, luminescence inhibition; Potency, µM (top dose mostly 57.5 µM), for inactives: top-dose activity change, negative = inhibition, actives largely listed as inhibitors; 6.9% of 360,000 active; AID 588342, 2011;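 note: plate controls were vehicle for no effect and reference inhibitor for full effect; nearly all actives have a fitted effect of over 55% in size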
# Target sequence (P08659 whole entry, looked up): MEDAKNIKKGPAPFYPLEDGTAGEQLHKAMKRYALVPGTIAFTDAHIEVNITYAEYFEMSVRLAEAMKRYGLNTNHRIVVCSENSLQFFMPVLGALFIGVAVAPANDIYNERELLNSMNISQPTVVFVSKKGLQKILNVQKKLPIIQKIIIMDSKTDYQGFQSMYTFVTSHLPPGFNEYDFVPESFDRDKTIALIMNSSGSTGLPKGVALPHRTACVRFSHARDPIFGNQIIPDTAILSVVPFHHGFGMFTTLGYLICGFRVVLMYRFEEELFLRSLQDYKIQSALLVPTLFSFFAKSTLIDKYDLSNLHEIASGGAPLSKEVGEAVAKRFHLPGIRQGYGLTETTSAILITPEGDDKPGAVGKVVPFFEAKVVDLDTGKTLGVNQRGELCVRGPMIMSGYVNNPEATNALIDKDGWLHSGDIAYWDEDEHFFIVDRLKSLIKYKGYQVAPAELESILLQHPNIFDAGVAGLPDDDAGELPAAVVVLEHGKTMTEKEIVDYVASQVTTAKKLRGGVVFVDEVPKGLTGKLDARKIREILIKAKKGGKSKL
#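 Purified P. pyralis luciferase (10nM final) with 10uM D-luciferin and 10uM ATP (Km levels) in 50mM Tris acetate pH 7.5, 10mM Mg acetate, 0.01% Tween-20, 0.05% BSA; qHTS 6-point titration, ~60 µM downward; luminescence read.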
# Numbers without * were called inactive; ? = inconclusive; nt = not tested or not shown; [ ] = remark or other dose. The list is not random: actives were taken first. Their share in the collection is about 9.3%. Calls come from the whole dose curve; as a rule, active = well fitted curve in the direction sought with a large enough effect; inconclusive = small, poorly fitted or top-dose-only effect, or another doubt; inactive = no such curve, though single readings can be large; an effect the other way counts as inactive or inconclusive. Potency is the fitted concentration of half-maximal effect.
SMILES,NPC1 promoter act,Rab9 promoter act,SMN2 splice enh,ELG1 genotoxic,ELG1 repair inh,FLuc counter
Cc1cnc(-c2nnc(N(C)C(=O)C3CCCO3)s2)cn1 (stereo unspecified),19.8%,28.0%,-13.4%,13.1%,?,-13.3%
O=C(CSc1ncn[nH]1)Nc1nnc(-c2ccccc2)s1,19.3%,?,7.4%,?,?,21.3µM*
Cc1ccc(S(=O)(=O)Nc2cccc(-c3cn4ccsc4n3)c2)cc1,-16.1%,-9.4%,?,-6.5%,?,?
O=C(NC1=NCCS1)Nc1ccccc1,1.41µM*,1.41µM*,10µM*,?,?,9.53µM*
Cc1cccc(-c2nc(-c3ccncc3)no2)c1,1.58µM*,1.41µM*,nt,9.2µM*,?,3.01µM*
CCC1CCCCN1CCCNC(=O)c1ccc2c(c1)N(Cc1cccc(Cl)c1)C(=O)c1ccccc1S2(=O)=O (stereo unspecified),nt,nt,nt,nt,nt,0.6%
Cc1occc1C(=O)NNC(=S)Nc1ccccc1,?,2.51µM*,?,?,?,?
COC(=O)c1c(NC(=O)CN2CCOCC2)sc2c1CCC(C)C2 (stereo unspecified),8.3%,23.4%,-4.8%,18.9%,?,12µM*
CCC(=O)NNc1ncnc2c1cnn2-c1cccc(C)c1,0.6%,-1.5%,-7.1%,5.1%,0.7%,-10.6%
O=C(NCc1ccc2c(c1)CCN2C(=O)c1ccncc1)c1ccc(Cl)cc1,nt,nt,nt,nt,nt,-0.6%
CSc1nsc(NC(=O)OCc2ccc(Cl)cc2)n1,1.6%,-0.3%,nt,-1.9%,11.3%,23.9µM*
Cc1c(C(=O)Nc2ccncc2)sc2nc(-c3ccccc3)cn12,0.2%,-6.5%,-75.2%,0.2%,13µM*,-7.8%
O=C(O)c1ccc2ncsc2c1,?,3.55µM*,nt,14.2%,?,?
O=C(Nc1cccn(Cc2c(F)cccc2Cl)c1=O)NC1CCCCC1,-24.0%,-18.4%,nt,-1.6%,?,13.5µM*
O=C(CCNC(=O)c1ccc([N+](=O)[O-])cc1)NCCC1=CCCCC1,-4.6%,-2.5%,nt,-3.4%,0.0%,-2.2%
Cc1oc2cc3oc(=O)c(CCC(=O)N(C)CC(=O)O)c(C)c3cc2c1C,-4.1%,-6.8%,nt,0.9%,16.8%,7.57µM*
CN1CCOc2ccc(S(=O)(=O)N3CCN(S(=O)(=O)c4c(F)cccc4F)CC3)cc21,?,?,nt,nt,nt,21.3µM*
O=C(CN1CCN(S(=O)(=O)c2ccccc2F)CC1)Nc1ccccc1C(=O)c1ccccc1,-4.8%,-4.0%,-9.5%,-9.2%,11.6µM*,-0.6%
Cc1cccc(NS(=O)(=O)c2ccc(C)c(C(=O)NCCCN3CCOCC3)c2)c1,-2.5%,-8.5%,nt,-2.2%,0.9%,-1.1%
COc1ccc(NC(=O)CSc2nnc(NC(=O)c3ccco3)s2)cc1OC,3.5%,20.0%,nt,11.5%,?,21.3µM*
Cc1ccc(NC(=O)c2nc[nH]c2C(=O)N(C)Cc2ccccc2)cc1,8.1%,0.2%,nt,-1.2%,-13.3%,?
Cn1nnnc1SCCNC(=O)C1CCC(=O)N(CCc2cccc(F)c2)C1 (stereo unspecified),-2.1%,1.3%,nt,3.3%,10.2%,1.2%
CC1(C)CC(=O)/C(=N/Nc2ccc(Cl)cc2)CO1,1.78µM*,1.78µM*,nt,?,?,6.75µM*
COc1ccc(-c2nc(SCC(=O)NCc3ccco3)c(-c3ccccc3)[nH]2)cc1OC,-2.2%,-3.0%,-6.5%,-11.8%,9.2µM*,?
Cc1ccccc1C(=O)Nc1c2c(nn1C(C)(C)C)CS(=O)(=O)C2,1.6%,0.0%,nt,-0.6%,3.9%,4.0%
SMILES,NPC1 promoter act,Rab9 promoter act,SMN2 splice enh,ELG1 genotoxic,ELG1 repair inh,FLuc counter
COc1ccc(/C=C2\SC(=O)N(CCNC(=O)Cn3cnnn3)C2=O)cc1,2.82µM*,3.16µM*,7.94µM*,3.98µM*,?,12µM*
COc1ccc(Cc2nnc(NC(=O)Nc3cccc(OC)c3)s2)cc1,2.5%,-8.6%,nt,15.1%,11.7%,-0.2%
CCOc1ccc(CCNC(=O)Cn2nc(C)n3c(cc4occc43)c2=O)cc1OCC,nt,nt,6.0%,nt,nt,-8.9%
O=C(c1csc(Nc2ccccc2Cl)n1)N1CCCC1,?,?,12.6µM*,20.2%,?,?
Cc1cc(C(=O)NCCC2=CCCCC2)ccc1[N+](=O)[O-],4.47µM*,1.78µM*,nt,?,?,12µM*
O=C(c1ccc(NS(=O)(=O)c2ccc(F)cc2)cc1)N1CCOCC1,-2.6%,-6.6%,nt,-0.6%,5.2%,3.5%
CCOc1ccccc1NC(=O)c1oc2ccccc2c1NC(=O)C1CC1,0.4%,1.2%,nt,0.1%,-2.7%,-0.1%
CC1=C(C(=O)Nc2ccc(C)cc2C)C(c2ccccc2F)n2nc(SCC(=O)c3ccc(C)cc3)nc2N1 (stereo unspecified),nt,nt,nt,nt,nt,-5.3%
COc1cccc(-c2nc(SCC(=O)N3CCc4ccccc43)c3c(=O)n(C)c(=O)n(C)c3n2)c1,nt,nt,nt,nt,nt,-0.3%
Cc1noc(NS(=O)(=O)c2ccc(NC(=O)c3ccc(F)cc3)cc2)c1C,nt,nt,nt,5.6%,3.4%,nt
S=c1[nH]c(-c2ccccc2)cn1/N=C/c1cccc2ccccc12,-0.2%,1.1%,-1.7%,-2.0%,-14.4%,?
Cc1cc(C)c2c(=O)n(CC(=O)Nc3cccc(F)c3)sc2n1,-2.7%,-2.4%,nt,2.8%,?,9.53µM*
CN(C)C=Nc1ccc2nc3c(cc2c1)[nH]c1ccccc13,1.26µM*,1.41µM*,nt,?,?,1.35µM*
N#Cc1ccc(/C=N/NC(=O)c2cccc(S(=O)(=O)N3CCOCC3)c2)cc1,-6.5%,-0.8%,4.5%,-6.0%,0.0%,-6.0%
Cc1ccc(NC(=O)c2cc(-c3ccco3)nc3ccccc23)cc1S(=O)(=O)N1CCOCC1,-11.2%,-3.7%,4.0%,-11.2%,?,?
CN(Cc1cccc(F)c1)C(=O)CNS(=O)(=O)c1ccc2ccccc2c1,-3.5%,-0.1%,nt,0.3%,8.7%,-1.6%
COc1cccc(NC(=O)c2ccc(OC(F)(F)F)cc2)c1,3.98µM*,1.78µM*,nt,?,?,2.39µM*
Oc1c(CN2CCc3ccccc3C2)cc(Cl)c2cccnc12,-31.1%,-31.7%,-80.4%,-9.3%,?,0.9%

# Assay outcomes deposited in PubChem by National Center for Advancing Translational Sciences (NCATS).
